# S2 tox: cell viability loss in ATXN counter-screen; 0.49% of 400,000 active; S2 cells (HEK-293 line with an ATXN2-luciferase reporter) viability, CellTiter-Fluor protease fluorescence, 24 h; Potency, µM (series often up to 56.7 µM), hits mostly cytotoxic; AID 651635; further: nearly all actives have a fitted effect of over 40% in size
# TGFb SMAD3 inh: inhibitors of TGF-b signaling; HepG2 CAGA-GFP TGF-b/SMAD3 reporter, GFP fluorescence, 18 h; TGF-beta stimulated, 500 pg/mL final; Potency, µM (titrated, usually from 46.1 µM), inactives show at the top dose activity, negative = inhibition, hits mostly inhibitors; 1.2% of 410,000 active; further: on the % scale 0 is the no-effect control and ±100 the full control effect; nearly all actives have a fitted effect of over 65% in size
#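 Per well, imaged GFP fluorescence of HEPG2 CAGA-GFP cells gives the signal; cells get compound, then TGF-beta (500 pg/mL final), 18 h at 37 degrees C; %Activity versus -TGF-beta and +DMSO controls.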
# HepG2 viability: kills HepG2 cells in TGF-b inhibitor counter-screen. HepG2 CAGA-GFP viability, ATP luminescence, 18 h. Potency, µM (titrated, usually from 46.1 µM), inactives show at the top dose activity change, negative = cytotoxicity, actives largely listed as cytotoxic. 0.76% of 410,000 active
#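 HepG2 CAGA-GFP cells (1000/well, DMEM with 1% FBS) received compound, then TGF-beta at 500 pg/mL final, and were incubated 18 hours at 37 degrees C. Viability was read by CellTiter-Glo luminescence. Media-only wells were set as complete cell-killing and DMSO as no toxicity.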
# ATXN2 expr inh: inhibitors of ATXN2 expression; HEK-293 ATXN2-luciferase reporter, luminescence, 24 h; AID 1745845; Potency, µM (titrated, usually from 57 µM), for the others: top-dose activity change, negative = inhibition, hits mostly inhibitors; 0.72% of 360,000 active; further: on the % scale 0 is the no-effect control and ±100 the full control effect; nearly all actives have a fitted effect of over 55% in size
#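 ATXN2-luciferase reporter cells (luciferase flanked by upstream and downstream ATXN2 gene portions) were treated 24 h at 37 °C with compounds at up to 57 uM. SteadyGlo luminescence gave expression; GF-AFC fluorescence gave viability.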
# The depositor's hits bear a star; i = inactive; ? = inconclusive; . = no result given; ! = repeats disagree; [ ] = another dose, or the depositor's remark. Sampled rows, rich in hits. Any-hit rate of the full collection: about 2.3%. The call rests on the fitted dose curve; in most records, active means well fitted curve in the direction sought with a large enough effect; inconclusive means small, poorly fitted or top-dose-only effect, or another doubt; inactive means no such curve, though single readings can be large; an effect the other way counts as inactive or inconclusive. Potency means the concentration at half of the fitted maximal effect.
SMILES,S2 tox,TGFb SMAD3 inh,HepG2 viability,ATXN2 expr inh
COc1cc(/C=C2/SC(=S)N(Cc3ccccc3)C2=O)ccc1O,?,38%,-71%,6%
COc1cccc(-c2ccc3c(N)c(C(=O)Nc4ccccc4C)sc3n2)c1,.,?,-21%,?
CCN(CC)CCNC(=O)c1[nH]c2ccccc2c1Sc1ccc(Cl)cc1,.,?,14µM*,?
O=S(=O)(/N=C(\Sc1ccccc1)c1ccccc1)c1ccc(Cl)cc1,i,0%,0%,-5%
Cc1cccc(CSC(Nc2ccc(F)cc2)=C(C#N)C#N)c1,i,5µM*,-28%,?
S=c1[nH]nc(-c2cc(-c3ccccc3)n[nH]2)n1/N=C/c1ccccc1,i,-16%,-14%,-12%
CCc1cccc(CC)c1NC(=O)N1Cc2[nH]nc(NC(=O)c3ccc(N4CCN(C)CC4)cc3)c2C1,.,.,.,-1%
Cc1noc(/C=C/c2ccccc2F)c1S(=O)(=O)N1CCC(C(=O)Nc2ccc(C#N)cc2)CC1,.,4.5µM*,-43%,.
COc1cc(OC)c(-c2c3cc(O)c(=O)cc-3oc3cc(O)c(O)cc23)cc1OC,13µM*,?,-10%,-31%
O=C(CCN1CCOCC1)c1ccc(N2CCCCC2)cc1,?,14µM*,-99%,?
Cc1nc(Nc2ccccc2)sc1C,i,0%,-11%,30%
Cc1ccc(S(=O)(=O)N2C[C@H]3n4c(=O)ccc(=O)n4C[C@H](OC(=O)NCC4CCCCC4)[C@@]3(O)C2)cc1,22µM*,?,-119%,16µM*
O=C1C=C(NCc2ccccc2)c2ccccc2C1=O,?,?,-109%,-22%[11.3 µM]
O=C(NCc1ccccc1Cl)c1ccc(CSCc2cccc(F)c2)o1,.,?,-24%,.
Cn1nc(-c2ccncc2)nc2c(=O)n(C)c(=O)nc1-2,.,1.3µM*,-96%,.
COc1cc(C(=O)Oc2c(OC)cc(C(=S)N3CCOCC3)cc2OC)cc(OC)c1OC,i,-25%,-13%,-10%
CC(C)(C)[C@H]1CCC(=O)N([C@H](CSc2ccccc2)Cc2ccccc2)CC1,?,11µM*!,-21%,-15%
CCNc1ccc(Br)cc(C(=O)/C=C/c2ccccc2Cl)c1=O,?,37%,-61%,20µM*
FC(F)(F)Oc1ccccc1C(c1nnnn1Cc1ccccc1)N1CCN(C/C=C/c2ccccc2)CC1 (centres undefined),i,?,-40%,-16%
O=[N+]([O-])c1ccc(N=Nc2ncc[nH]2)cc1,1.3µM*,-11%,-14%,.
COc1ccc(OC)c(-c2cc(Cl)c3c(c2)CC(CNC(=O)c2coc4c2C(=O)CCC4)O3)c1 (centres undefined),i,.,.,.
COc1ccccc1C1NC(c2ccc3c(c2)OCO3)=CC(c2cc(Br)ccc2O)N1 (centres undefined),.,?,-35%,.
O=C(CSc1n[nH]c(-c2ccccn2)n1)Nc1ccc(F)cc1,i,-1%,-22%,?
CCc1ccc(NC(=O)CSc2nc3c(sc4ccccc43)c(=O)n2CCN(CC)CC)cc1,i,0%,-6%,2%
O=C(Nc1ccc(Cl)c(Cl)c1)Nc1nccs1,?,?,11µM*,.
SMILES,S2 tox,TGFb SMAD3 inh,HepG2 viability,ATXN2 expr inh
COc1ccc(N2CCN(C(=O)c3cc(NC(C)=O)c4c(c3)ncn4CCc3ccccn3)CC2)cc1,i,.,.,.
CCN(CC)CCOC(=O)/C=C/c1ccccc1,i,-15%,-18%,.
CCC1C(=O)NCCN1Cc1ccc2c(c1)CN(Cc1cc(OC)ccc1OC)CCO2 (centres undefined),i,.,.,.
COC(=O)c1ccc2c(=O)n(CCCCCC(=O)N3CCN(c4cccc(C)c4C)CC3)c(=O)[nH]c2c1,.,2.8µM*,-2%,.
COC(=O)c1ccc2c(=O)n(CCCCCC(=O)NCc3ccccc3)c(=O)[nH]c2c1,i,10%,-4%,0%
CCOC(=O)N1C(=O)[C@](c2ccc(Cl)cc2)(C(C)C)N1C(=O)OCC,?,?,10µM*,?
c1ccc(N=c2nc(-c3ccccc3)n(-c3ccccc3)s2)cc1,.,2.8µM*,-84%,.
Cc1cccc(Nc2nc(NCc3ccco3)c3ccccc3n2)c1,.,?,10µM*,25µM*
Cc1ccc2nc3cc([N+](=O)[O-])cc([N+](=O)[O-])c3cc2c1,7.9µM*,7%,-18%,7.5µM*
CC(C)CC1NC(=S)N(Cc2ccccc2)C1=O (centres undefined),?,5µM*,-38%,.
O=C(Oc1c(CN2CCOCC2)cc(Cl)c2cccnc12)c1ccccc1Cl,?,?,3.5µM*,?
CC(=O)OC1[C@H](Oc2c(O)c(C)c3c4c2[C@@H](C)CC[C@@H]4[C@@H](C)C[C@@H]3C=C(C)C)OC[C@@H](O)[C@@H]1O (some centres undefined),i,11µM*,-48%,3%
C=C(CCC(=O)c1ccccc1)C(=O)c1ccccc1,?,-33%,10µM*,?
COc1cc(OC)c2nc(-c3cc4c(c(OC)c3)OCCN(C(=O)CC3NC(=O)c5ccccc53)C4)cc(C)c2c1 (centres undefined),i,.,.,.
Cc1ccc(-c2nc(NCCCO)c3ccccc3n2)cc1,i,-16%,-21%,1%
Cc1ccc(F)cc1NC(=O)COC(=O)c1ccc(S(C)(=O)=O)c([N+](=O)[O-])c1,.,-4%,-6%,.
O=C(NCC1(N2CCOCC2)CCCCC1)c1cnn(-c2nccc(-c3cccs3)n2)c1C1CC1,i,.,.,.
Cc1ccc(Cn2c(SCc3ccc(C(=O)N4CCCCC4)cc3)nc3ccncc32)cc1,.,11µM*,-33%,.
Cc1ccc(CN2C[C@@H](Sc3nc(C)cc(C)n3)C[C@H]2C(=O)N2CCN(c3ccccc3F)CC2)cc1,i,.,.,.
CC(C)=CCC/C(C)=C/CNC(=O)C[C@H]1C[C@H](C(=O)N2CCCCC2)[C@@]2(C)c3[nH]c4cc(CCC(=O)N(C)C)ccc4c3CCN2C1=O,32µM*,?,-47%,?
CC(C)(C)CC(C)(C)N=C1Nc2ccccc2NC12C[C@H]1CCC(=O)N3CC[C@@H](C2)[C@@H]13 (some centres undefined),?,?,-46%,-2%
C=CCNc1nc(NC2CCN(C)CC2)c2cc(OC)c(OC)cc2n1,.,?,-49%,.
CN(C)CCn1c2ccccc2c2nc3ccc([N+](=O)[O-])cc3cc21,i,?,-6%,3.2µM*
Cc1ccc(S(=O)(=O)N2CC3(O)CN(C(=O)OC(C)C)N(C(=O)OC(C)C)CC3(OC(=O)Nc3cccs3)C2)cc1 (centres undefined),?,13µM*,-38%,-6%
CC(C)CNC(=O)c1cn(C2CCN(Cc3nc4ccccc4s3)CC2)nn1,i,.,.,.
CN(C)c1ccc(C2C=Cc3ccccc32)c2ccccc12 (centres undefined),.,-1%,-22%,.
O=C(NCc1ccccc1)[C@]1(C(F)(F)F)C[C@H](CCC2CCCCC2)CCCO1,.,-4%,-8%,.
COc1cccc(NC(CNS(=O)(=O)c2ccc(Cl)cc2)c2ccccc2)c1 (centres undefined),?,11µM*,-101%,?
CN(C)c1c([N+](=O)[O-])cc(N2C(=O)C=CC2=O)cc1[N+](=O)[O-],.,2%,3%,35µM*
CCCn1c(=N)n(CC(=O)c2ccco2)c2ccccc21,i,1%,-9%,2%

# Source: PubChem
